# Results as given in article PMC7862700, “An all-to-all approach to the identification of sequence-specific readers for epigenetic DNA modifications on cytosine”.
# Assays:
# Experiment in all cases: DAPPL (digital affinity profiling via proximity ligation, sequencing); 10 mM Tris-HCl pH 7.5, 50 mM NaCl, 1 mM DTT, 4% glycerol, room temperature, 30 min; GST-TFs on glutathione beads, 16-mer random dsDNA library, 0.1% formaldehyde crosslink after washing; high values mean tight binding
# Settings in all cases: protein: recombinant; tags: N-terminal GST; dsDNA, one strand shown
# ELK1 = target: T1, ELK1 (Homo sapiens, UniProt P19419 1-428)
# T1 sequence: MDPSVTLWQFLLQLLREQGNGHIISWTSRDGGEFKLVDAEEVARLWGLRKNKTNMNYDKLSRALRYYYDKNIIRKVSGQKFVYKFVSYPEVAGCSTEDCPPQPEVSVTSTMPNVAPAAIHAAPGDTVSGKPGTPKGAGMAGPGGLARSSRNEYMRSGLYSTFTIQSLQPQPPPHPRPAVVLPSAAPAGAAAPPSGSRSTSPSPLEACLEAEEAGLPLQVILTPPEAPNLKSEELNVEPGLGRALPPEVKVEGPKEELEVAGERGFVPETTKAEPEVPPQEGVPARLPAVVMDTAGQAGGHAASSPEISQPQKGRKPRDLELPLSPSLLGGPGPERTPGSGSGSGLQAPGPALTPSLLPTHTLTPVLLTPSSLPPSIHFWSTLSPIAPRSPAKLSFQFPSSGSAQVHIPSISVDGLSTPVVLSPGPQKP
# How it was run: (§1)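 A tag-only sample was pooled with DNA-barcoded human transcription factors that had been expressed in yeast as GST fusions and captured on glutathione beads. The pools were incubated for 30 min at room temperature with 200 nmole of a random double-stranded 16-mer DNA library in Tris/NaCl/DTT/glycerol buffer, then washed, crosslinked with 0.1% formaldehyde, proximity-ligated (BsaI/T4 ligase, 1 h, 37 °C), PCR-amplified and sequenced on an Illumina NextSeq500. Binding signal is each hexamer's read frequency for a factor divided by its frequency for the tag-only sample.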
# GABPA = target: T2, GABPA (Homo sapiens, UniProt Q06546 1-454)
# T2 sequence: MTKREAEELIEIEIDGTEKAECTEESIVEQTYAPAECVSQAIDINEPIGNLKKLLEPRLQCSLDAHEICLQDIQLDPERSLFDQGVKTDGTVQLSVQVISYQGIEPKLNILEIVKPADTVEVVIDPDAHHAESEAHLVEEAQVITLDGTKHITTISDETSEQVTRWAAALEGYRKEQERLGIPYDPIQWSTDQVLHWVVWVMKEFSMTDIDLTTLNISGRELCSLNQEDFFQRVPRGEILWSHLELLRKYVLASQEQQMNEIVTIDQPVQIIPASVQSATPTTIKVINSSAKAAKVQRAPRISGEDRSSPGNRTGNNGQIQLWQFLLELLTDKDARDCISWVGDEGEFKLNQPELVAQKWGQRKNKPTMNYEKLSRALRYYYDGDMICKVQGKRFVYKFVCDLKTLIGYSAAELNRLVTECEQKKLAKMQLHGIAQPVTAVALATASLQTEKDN
# How it was run: as §1
# ELF1 = ELF1 (Homo sapiens, UniProt P32519 1-619)
# How it was run: as §1
# EHF = target: T3, EHF (Homo sapiens, UniProt Q9NZC4 1-300)
# T3 sequence: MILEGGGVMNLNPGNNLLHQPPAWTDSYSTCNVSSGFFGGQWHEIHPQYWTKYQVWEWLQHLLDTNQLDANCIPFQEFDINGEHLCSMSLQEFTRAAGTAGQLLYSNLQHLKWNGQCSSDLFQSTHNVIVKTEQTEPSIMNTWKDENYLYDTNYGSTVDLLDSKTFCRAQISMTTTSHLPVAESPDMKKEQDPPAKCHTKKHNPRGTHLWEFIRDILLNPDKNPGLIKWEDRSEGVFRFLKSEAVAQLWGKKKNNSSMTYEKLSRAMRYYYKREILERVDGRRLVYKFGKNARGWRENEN
# How it was run: as §1
# SPIB = SPIB (Homo sapiens, UniProt Q01892 1-262)
# How it was run: as §1
# FEV = target: T4, FEV (Homo sapiens, UniProt Q99581 1-238)
# T4 sequence: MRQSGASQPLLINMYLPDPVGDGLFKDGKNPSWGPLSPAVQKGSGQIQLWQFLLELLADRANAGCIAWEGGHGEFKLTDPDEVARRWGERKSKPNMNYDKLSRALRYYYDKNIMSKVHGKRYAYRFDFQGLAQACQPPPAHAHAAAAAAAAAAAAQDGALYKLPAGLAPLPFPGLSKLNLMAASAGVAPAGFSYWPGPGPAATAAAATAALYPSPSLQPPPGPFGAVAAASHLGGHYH
# How it was run: as §1
# ETV5 = ETV5 (Homo sapiens, UniProt P41161 1-510)
# How it was run: as §1
# ELF4 = ELF4 (Homo sapiens, UniProt Q99607 1-663)
# How it was run: as §1
# ELK4 = target: T5, ELK4 (Homo sapiens, UniProt P28324-2 1-405)
# T5 sequence: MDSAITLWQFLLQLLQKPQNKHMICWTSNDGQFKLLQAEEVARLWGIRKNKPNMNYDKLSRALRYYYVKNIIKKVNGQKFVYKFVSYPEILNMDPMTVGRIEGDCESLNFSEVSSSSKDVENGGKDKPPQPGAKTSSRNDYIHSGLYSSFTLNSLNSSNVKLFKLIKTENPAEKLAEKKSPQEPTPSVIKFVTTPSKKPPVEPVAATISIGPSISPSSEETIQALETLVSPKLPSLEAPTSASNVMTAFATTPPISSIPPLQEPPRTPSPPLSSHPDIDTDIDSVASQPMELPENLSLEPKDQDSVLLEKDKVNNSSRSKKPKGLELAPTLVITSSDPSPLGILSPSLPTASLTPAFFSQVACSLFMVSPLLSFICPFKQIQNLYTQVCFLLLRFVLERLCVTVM
# How it was run: as §1
# ETV2 = target: T6, ETV2 (Homo sapiens, UniProt O00321 1-342)
# T6 sequence: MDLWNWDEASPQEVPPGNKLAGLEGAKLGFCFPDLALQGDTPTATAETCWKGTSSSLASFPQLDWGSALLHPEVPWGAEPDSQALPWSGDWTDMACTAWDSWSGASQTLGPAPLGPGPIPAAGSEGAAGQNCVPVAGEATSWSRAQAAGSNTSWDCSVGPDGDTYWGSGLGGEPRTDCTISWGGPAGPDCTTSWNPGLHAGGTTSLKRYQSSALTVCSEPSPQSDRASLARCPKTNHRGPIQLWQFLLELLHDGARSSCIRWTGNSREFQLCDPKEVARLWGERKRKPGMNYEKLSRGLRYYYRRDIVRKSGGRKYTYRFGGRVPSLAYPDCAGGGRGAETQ
# How it was run: as §1
# ERF = target: T7, ERF (Homo sapiens, UniProt P50548 1-548)
# T7 sequence: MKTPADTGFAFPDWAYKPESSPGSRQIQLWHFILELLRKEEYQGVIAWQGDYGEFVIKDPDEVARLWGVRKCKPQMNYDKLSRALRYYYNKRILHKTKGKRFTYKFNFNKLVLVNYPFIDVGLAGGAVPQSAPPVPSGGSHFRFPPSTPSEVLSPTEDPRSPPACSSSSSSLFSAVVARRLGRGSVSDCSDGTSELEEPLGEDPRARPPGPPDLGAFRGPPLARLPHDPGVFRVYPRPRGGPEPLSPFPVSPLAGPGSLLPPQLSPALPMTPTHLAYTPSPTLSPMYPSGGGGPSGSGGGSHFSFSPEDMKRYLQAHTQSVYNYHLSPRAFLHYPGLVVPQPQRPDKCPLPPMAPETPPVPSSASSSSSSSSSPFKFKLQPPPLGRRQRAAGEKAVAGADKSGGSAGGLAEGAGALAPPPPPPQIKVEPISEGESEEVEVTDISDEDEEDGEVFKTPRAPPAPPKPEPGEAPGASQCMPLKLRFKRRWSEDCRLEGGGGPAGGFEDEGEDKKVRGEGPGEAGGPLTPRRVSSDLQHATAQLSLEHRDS
# How it was run: as §1
# SPDEF = target: T8, SPDEF (Homo sapiens, UniProt O95238 1-335)
# T8 sequence: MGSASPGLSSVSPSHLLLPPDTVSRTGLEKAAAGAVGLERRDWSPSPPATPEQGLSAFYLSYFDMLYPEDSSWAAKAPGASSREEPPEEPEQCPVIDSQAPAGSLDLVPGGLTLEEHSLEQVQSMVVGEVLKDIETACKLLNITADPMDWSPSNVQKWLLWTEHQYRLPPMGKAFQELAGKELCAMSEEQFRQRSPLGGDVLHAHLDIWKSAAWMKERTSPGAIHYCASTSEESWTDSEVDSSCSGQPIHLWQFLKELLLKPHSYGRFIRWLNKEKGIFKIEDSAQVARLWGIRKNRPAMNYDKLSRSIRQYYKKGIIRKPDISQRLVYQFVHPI
# How it was run: as §1
# ETV3 = target: T9, ETV3 (Homo sapiens, UniProt P41162-2 1-143)
# T9 sequence: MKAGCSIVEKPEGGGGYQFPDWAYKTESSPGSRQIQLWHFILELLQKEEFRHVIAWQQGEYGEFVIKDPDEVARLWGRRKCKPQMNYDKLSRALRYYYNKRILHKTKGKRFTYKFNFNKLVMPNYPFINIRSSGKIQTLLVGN
# How it was run: as §1
# ETV6 = ETV6 (Homo sapiens, UniProt P41212 1-452)
# How it was run: as §1
# Sequence of ETV5 (P41161 whole entry): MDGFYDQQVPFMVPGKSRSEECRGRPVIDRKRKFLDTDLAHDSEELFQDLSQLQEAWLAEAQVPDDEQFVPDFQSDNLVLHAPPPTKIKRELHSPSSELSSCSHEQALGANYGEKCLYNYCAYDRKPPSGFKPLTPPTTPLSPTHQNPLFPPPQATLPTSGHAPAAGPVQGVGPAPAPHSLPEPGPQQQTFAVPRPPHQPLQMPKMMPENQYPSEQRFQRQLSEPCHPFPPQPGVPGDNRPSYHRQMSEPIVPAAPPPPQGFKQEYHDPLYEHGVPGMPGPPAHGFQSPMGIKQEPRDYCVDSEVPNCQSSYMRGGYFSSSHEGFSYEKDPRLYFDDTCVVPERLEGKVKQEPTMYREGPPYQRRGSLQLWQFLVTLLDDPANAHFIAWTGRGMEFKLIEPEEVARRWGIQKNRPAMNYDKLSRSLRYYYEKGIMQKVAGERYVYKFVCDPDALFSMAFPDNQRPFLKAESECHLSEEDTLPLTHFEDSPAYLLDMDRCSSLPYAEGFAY
# Sequence of ETV6 (P41212 whole entry): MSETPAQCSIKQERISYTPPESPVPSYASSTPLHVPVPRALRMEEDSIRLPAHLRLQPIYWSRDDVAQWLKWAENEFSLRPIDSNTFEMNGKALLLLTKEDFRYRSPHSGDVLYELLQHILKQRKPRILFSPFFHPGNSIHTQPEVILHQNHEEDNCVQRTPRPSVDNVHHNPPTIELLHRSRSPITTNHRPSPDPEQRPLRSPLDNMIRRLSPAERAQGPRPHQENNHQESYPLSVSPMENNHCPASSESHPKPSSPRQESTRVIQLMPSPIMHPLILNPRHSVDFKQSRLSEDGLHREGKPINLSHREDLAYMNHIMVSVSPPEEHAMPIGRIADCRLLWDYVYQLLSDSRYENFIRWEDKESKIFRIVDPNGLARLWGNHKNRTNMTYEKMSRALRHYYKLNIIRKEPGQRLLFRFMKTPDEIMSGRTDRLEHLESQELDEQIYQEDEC
# Sequence of ELF4 (Q99607 whole entry): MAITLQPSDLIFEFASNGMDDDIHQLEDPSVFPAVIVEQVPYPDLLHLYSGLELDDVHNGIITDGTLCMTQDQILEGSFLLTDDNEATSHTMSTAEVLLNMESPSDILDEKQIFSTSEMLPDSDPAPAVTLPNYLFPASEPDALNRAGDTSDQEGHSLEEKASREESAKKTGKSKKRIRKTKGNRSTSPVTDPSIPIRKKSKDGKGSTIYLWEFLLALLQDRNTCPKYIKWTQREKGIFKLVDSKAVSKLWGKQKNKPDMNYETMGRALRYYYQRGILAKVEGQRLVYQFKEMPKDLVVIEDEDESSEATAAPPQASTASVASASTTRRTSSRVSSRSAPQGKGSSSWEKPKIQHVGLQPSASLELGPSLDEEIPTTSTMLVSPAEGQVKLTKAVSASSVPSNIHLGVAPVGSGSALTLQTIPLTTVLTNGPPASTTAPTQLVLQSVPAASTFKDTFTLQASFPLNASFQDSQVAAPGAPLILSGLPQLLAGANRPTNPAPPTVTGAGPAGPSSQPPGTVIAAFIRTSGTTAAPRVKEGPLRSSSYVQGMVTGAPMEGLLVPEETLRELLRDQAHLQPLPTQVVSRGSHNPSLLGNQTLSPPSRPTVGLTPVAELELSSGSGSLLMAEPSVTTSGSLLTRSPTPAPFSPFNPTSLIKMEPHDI
# Sequence of ELF1 (P32519 whole entry): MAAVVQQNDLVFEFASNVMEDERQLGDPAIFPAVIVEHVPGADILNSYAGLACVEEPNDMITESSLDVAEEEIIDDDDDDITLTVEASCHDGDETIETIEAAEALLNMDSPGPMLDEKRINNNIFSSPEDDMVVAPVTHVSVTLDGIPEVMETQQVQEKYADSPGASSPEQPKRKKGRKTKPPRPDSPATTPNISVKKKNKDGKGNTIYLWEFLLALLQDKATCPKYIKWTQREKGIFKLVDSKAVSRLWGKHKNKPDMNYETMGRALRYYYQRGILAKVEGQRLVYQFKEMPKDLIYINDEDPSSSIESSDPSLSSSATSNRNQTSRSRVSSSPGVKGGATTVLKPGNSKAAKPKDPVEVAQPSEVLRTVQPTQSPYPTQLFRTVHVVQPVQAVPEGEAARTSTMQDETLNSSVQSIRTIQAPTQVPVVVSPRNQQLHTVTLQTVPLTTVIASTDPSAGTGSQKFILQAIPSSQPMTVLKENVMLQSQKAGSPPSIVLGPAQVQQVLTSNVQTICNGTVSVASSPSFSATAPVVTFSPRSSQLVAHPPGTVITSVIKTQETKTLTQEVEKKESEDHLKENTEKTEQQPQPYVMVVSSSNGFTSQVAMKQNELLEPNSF
# Sequence of SPIB (Q01892 whole entry): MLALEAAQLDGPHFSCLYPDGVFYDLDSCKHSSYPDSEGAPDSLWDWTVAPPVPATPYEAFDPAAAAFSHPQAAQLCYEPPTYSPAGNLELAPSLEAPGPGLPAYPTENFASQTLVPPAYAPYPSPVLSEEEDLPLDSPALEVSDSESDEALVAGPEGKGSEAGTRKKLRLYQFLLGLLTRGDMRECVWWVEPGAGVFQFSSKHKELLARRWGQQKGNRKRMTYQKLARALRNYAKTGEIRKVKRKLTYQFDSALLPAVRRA
sequence,measurement,setting,value
ACCAAA,binding signal,ELK1,"1.05 fold enrichment (6-mer frequency, TF over GST control)"
same,binding signal,GABPA,"1.01 fold enrichment (6-mer frequency, TF over GST control)"
same,binding signal,ELF1,"1.04 fold enrichment (6-mer frequency, TF over GST control)"
same,binding signal,EHF,"1.07 fold enrichment (6-mer frequency, TF over GST control)"
same,binding signal,SPIB,"1.03 fold enrichment (6-mer frequency, TF over GST control)"
same,binding signal,FEV,"1.07 fold enrichment (6-mer frequency, TF over GST control)"
same,binding signal,ETV5,"1.03 fold enrichment (6-mer frequency, TF over GST control)"
same,binding signal,ELF4,"1.1 fold enrichment (6-mer frequency, TF over GST control)"
same,binding signal,ELK4,"1.02 fold enrichment (6-mer frequency, TF over GST control)"
same,binding signal,ETV2,"1.14 fold enrichment (6-mer frequency, TF over GST control)"
same,binding signal,ERF,"1.03 fold enrichment (6-mer frequency, TF over GST control)"
same,binding signal,SPDEF,"1.04 fold enrichment (6-mer frequency, TF over GST control)"
same,binding signal,ETV3,"1.02 fold enrichment (6-mer frequency, TF over GST control)"
same,binding signal,ETV6,"1.03 fold enrichment (6-mer frequency, TF over GST control)"
